Rows were chosen to be rich in hits. Some 0.99% of all compounds tested hit in one or more screens of this group.
BLM helicase inh-1 – blocks DNA unwinding by human BLM helicase; P54132; recombinant BLM DNA unwinding, fluorescence dequenching; Potency, µM (series often up to 56.1 µM), without a hit: at the highest dose activity change, negative = inhibition, most hits filed as inhibitors; actives 0.2% (n = 350,000);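 also: plate controls were vehicle for no effect and no enzyme for full effect; nearly all actives have a fitted effect of over 35% in size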
RECQ1 inh – RECQ1 (human) helicase inhibition. Potency, µM (series often up to 57.3 µM), for the others: at the top dose activity, negative = inhibition, actives largely listed as inhibitors. P46063. actives 0.54% (n = 240,000). RECQ1 DNA unwinding, red fluorescence kinetic read;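 also: plate controls were vehicle for no effect and no enzyme for full effect; nearly all actives have a fitted effect of over 30% in size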
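RECQ1T1 50 nM; forked duplex (20 bp + 30-nt ss tails) 200 nM, ATP 2 mM final; pH 8.0, 2 mM MgCl2, 2.5 ug/ml poly(dI-dC); 15 min compound preincubation; discontinuous kinetic read over 2 h at RT.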
WRN helicase inh-1 – WRN helicase (human) inhibition; Q14191; WRN helicase unwinding, fluorescent forked duplex, kinetic; Potency, µM (top dose mostly 114 µM), for inactives: at the highest dose activity change, negative = inhibition, actives largely listed as inhibitors; actives 0.46% (n = 360,000); AID 651768; also: % is scaled to controls: 0 for no effect and ±100 for the full control effect; nearly all actives have a fitted effect of over 55% in size
Target sequence (Q14191 whole entry, looked up): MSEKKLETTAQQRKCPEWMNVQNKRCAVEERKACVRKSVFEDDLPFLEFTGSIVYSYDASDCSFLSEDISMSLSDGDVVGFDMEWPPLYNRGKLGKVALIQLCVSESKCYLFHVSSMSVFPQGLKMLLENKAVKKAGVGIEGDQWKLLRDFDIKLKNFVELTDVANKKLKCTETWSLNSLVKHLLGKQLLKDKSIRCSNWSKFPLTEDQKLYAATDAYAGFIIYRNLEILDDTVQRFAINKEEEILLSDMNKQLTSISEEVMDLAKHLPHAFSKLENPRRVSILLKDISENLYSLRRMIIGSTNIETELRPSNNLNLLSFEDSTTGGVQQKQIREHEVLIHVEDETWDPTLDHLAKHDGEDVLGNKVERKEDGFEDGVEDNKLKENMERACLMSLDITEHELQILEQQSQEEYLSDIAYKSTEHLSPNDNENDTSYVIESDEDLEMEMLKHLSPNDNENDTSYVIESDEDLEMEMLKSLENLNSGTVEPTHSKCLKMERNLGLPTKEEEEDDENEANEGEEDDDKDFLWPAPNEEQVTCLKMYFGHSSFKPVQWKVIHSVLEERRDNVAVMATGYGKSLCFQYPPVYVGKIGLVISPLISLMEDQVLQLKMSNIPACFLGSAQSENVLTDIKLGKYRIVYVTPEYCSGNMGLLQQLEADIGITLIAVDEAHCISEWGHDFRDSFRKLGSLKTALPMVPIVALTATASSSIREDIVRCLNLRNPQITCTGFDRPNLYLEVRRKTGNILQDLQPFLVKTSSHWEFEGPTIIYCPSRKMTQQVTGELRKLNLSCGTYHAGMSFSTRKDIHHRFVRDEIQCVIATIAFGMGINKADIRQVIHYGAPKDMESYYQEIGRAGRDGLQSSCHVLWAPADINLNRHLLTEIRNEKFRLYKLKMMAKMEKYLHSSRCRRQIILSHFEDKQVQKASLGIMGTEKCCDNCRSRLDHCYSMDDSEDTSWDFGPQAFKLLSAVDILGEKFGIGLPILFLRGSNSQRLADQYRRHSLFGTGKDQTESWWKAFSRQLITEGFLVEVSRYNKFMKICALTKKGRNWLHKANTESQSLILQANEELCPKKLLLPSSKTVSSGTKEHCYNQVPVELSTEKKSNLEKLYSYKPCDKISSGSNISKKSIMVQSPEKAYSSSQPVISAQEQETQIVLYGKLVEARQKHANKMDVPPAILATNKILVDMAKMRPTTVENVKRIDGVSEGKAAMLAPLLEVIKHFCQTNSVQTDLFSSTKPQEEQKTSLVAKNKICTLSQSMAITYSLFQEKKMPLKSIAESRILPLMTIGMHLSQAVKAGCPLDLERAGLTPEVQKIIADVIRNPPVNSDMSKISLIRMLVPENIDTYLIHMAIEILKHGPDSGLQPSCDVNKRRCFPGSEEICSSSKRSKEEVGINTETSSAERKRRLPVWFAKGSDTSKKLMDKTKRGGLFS
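Fluorescence dequenching readout, ex 525 nm/em 598 nm, kinetic mode: forked duplex DNA (100 nM final) with adjacent fluorophore and quencher unwound by WRN (20 nM final) with 2 mM ATP. Compound preincubation 15 min, room temperature.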
FEN1 inh-1 – blocks human flap endonuclease 1; actives 0.35% (n = 390,000); Recombinant FEN1 flap cleavage, fluorescence, 15 min; AID 588795; Potency, µM (highest dose often 114 µM), for the others: at the highest dose activity change, negative = inhibition, most hits filed as inhibitors; P39748; also: % is scaled to controls: 0 for no effect and ±100 for the full control effect; nearly all actives have a fitted effect of over 65% in size
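Potency values derive from four-parameter Hill fits of normalized qHTS data. The reaction used 10 nM FEN1 preincubated 15 min at room temperature with compound, then 50 nM DNA substrate, read at 0 and 15 min.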
L3MBTL1 inh – L3MBTL1 (human) inhibition; AlphaScreen L3MBTL1–H3K9me1 peptide binding; AID 485360; Potency, µM (top dose mostly 57.1 µM), without a hit: at the top dose activity, negative = inhibition, usual class: inhibitors; actives 0.66% (n = 230,000); also: % is scaled to controls: 0 for no effect and ±100 for the full control effect; nearly all actives have a fitted effect of over 60% in size
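First, the protein-peptide complex forms for 30 min at room temperature (L3MBTL1 50 nM, biotinylated H3K9me1 peptide 75 nM). Next, compounds are pin-transferred and incubated 30 min. Finally, AlphaScreen beads are added and read after 30 min.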
FEN1 inh-2 – FEN1 inhibition, cherry-pick retest; shares compounds with FEN1 inh-1; actives 79% (n = 880); Potency, µM, actives largely listed as inhibitors; FEN1 flap cleavage, TAMRA/BHQ2 fluorogenic DNA substrate; also: nearly all actives have a fitted effect of over 60% in size
WRN helicase inh-2 – confirmation of human WRN helicase inhibitors. shares compounds with WRN helicase inh-1. WRN helicase DNA unwinding, fluorescence kinetic. Potency, µM (titrated, usually from 57.1 µM), for inactives: top-dose activity, negative = inhibition, hits mostly inhibitors. actives 63% (n = 610); also: nearly all actives have a fitted effect of over 65% in size
TO DNA binding – DNA binding via thiazole orange displacement. Potency, µM (series often up to 57.1 µM), inactives show at the highest dose activity change, negative = inhibition, actives largely listed as inhibitors. shares compounds with WRN helicase inh-1. thiazole orange DNA binding displacement, fluorescence. actives 10% (n = 610). AID 720499;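 also: drop in dye fluorescence marks compound binding to DNA; % is scaled to controls: 0 for no effect and ±100 for the full control effect; nearly all actives have a fitted effect of over 60% in size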
BLM helicase inh-2 – blocks human BLM helicase in WRN counterscreen; shares compounds with WRN helicase inh-1; Recombinant BLM helicase DNA unwinding, red fluorescence; Potency, µM (top dose mostly 57.1 µM), for inactives: at the highest dose activity change, negative = inhibition, hits mostly inhibitors; actives 60% (n = 610); also: nearly all actives have a fitted effect of over 60% in size
Active calls of the source: *; i = inactive; ? = inconclusive; . = no result given; [ ] = remark or other dose. Calls follow the shape of the dose curve; as a rule, active = well fitted curve in the direction sought with a large enough effect; inconclusive = small, poorly fitted or top-dose-only effect, or another doubt; inactive = no such curve, though single readings can be large; an effect the other way counts as inactive or inconclusive. Potency is read from the fitted curve at half-maximal effect.

SMILES	BLM helicase inh-1	RECQ1 inh	WRN helicase inh-1	FEN1 inh-1	L3MBTL1 inh	FEN1 inh-2	others
O=c1cc(-c2ccc(O)c(-c3c(O)cc(O)c4c(=O)cc(-c5ccc(O)cc5)oc34)c2)oc2cc(O)cc(O)c12	-8.1%	-17.2%	?	44.7µM*	-16.5%	47.8*
CCN1/C(=C\c2ccc3cc(C)ccc3[n+]2CC)Sc2cc(C)c(C)cc21	0.3%	?	44.7µM*	.	?	8.49*
CCN(CC)CCCNc1nc2ccccc2c2nc(-c3ccncc3)nn12	208.7%	.	-1.7%[11.6 µM]	44.7µM*	.	21.3*
CCN(CC)CCOC(=O)c1ccc(NC(=O)CCCN2C(=O)/C(=C\c3cccs3)SC2=S)cc1	-0.9%	.	-2.9%[11.6 µM]	?	.	?
O=C(O)C1OC(Oc2cc3oc(-c4ccccc4)cc(=O)c3c(O)c2O)C(O)C(O)C1O (centres undefined)	-10.4%	-10.8%	5.8%	50.1µM*	?	33.8*
CCc1ccc(S(=O)(=O)Nc2cc(SCC(=O)O)c(O)c3ccccc23)cc1	17.8µM*	-5.6%	44.7µM*	?	?	60.1*
Cc1ccc(NC(=O)CN2C(=O)N/C(=C/c3ccc(N4CCOCC4)cc3)C2=O)cc1	-0.2%	-1.6%	-29.0%[57.1 µM]	-6.7%	?	.
Oc1ccc(Nc2nc(N3CCCC3)c3ccccc3n2)cc1	-1.8%	?	?	50.1µM*	-14.9%	33.8*
CC(C1SC(=S)NC1=O)C1SC(=S)NC1=O (centres undefined)	.	.	?	.	.	?
O=C1NC(=Nc2ccccc2Cl)S/C1=C\c1cc([N+](=O)[O-])ccc1O	-11.9%	.	-26.6%	?	-7.2%	?
CCCCN(CC)CCCNC(=O)c1cc2c(-c3ccc(OC)c(OC)c3)nn(C)c2s1	-5.2%	.	-28.5%	35.5µM*	.	33.8*
COc1ccc(Cn2c(-c3ccco3)nc3c(c(=O)c4ccccc4n3C)c2=O)cc1	-1.4%	-1.2%	-0.9%[11.6 µM]	22.4µM*	.	30.1*
Cc1ccc(NN2C(=O)C=C(c3ccccc3)C2=O)cc1	-1.3%	-1.2%	?	-22.5%	14.1%	.	WRN helicase inh-2=-19.7%;TO DNA binding=-6.0%;BLM helicase inh-2=-21.8%
C/C(=N/NC(=O)CNC(=O)c1ccco1)c1ccc(Cl)cc1	-0.9%	.	6.5%	2.9%	.	.
Oc1cc2c(cc1O)C1c3ccc(O)c(O)c3OCC1(O)C2 (centres undefined)	-25.0%	?	28.2µM*	35.5µM*	?	?
Cc1ccc(Nc2nc(=O)[nH]nc2C)cc1	1.9%	-2.1%	1.1%	-8.6%	.	.
CCOC(=O)C1=C(C)N=c2s/c(=C\c3ccc(OCC(=O)O)cc3)c(=O)n2C1c1ccccc1 (centres undefined)	-5.2%	.	?	-23.3%	-0.2%	.
CN(C)c1ccc(N=Nc2ccc(C(=O)O)cc2)cc1	-8.0%	.	?	?	.	37.9*
CC[n+]1c(/C=C/c2ccc(OC)c(OC)c2)ccc2ccccc21	-7.5%	.	-2.0%	-18.1%	8.5%	.
CCCCNC(C(=O)Nc1ccc([N+](=O)[O-])cc1Br)c1ccccc1 (centres undefined)	-0.4%	-19.0%	?	3.3%	-5.8%	.	WRN helicase inh-2=0.5%;TO DNA binding=-8.2%;BLM helicase inh-2=-10.8%
O=C(O)c1ccccc1-c1c2cc(I)c(=O)c(I)c-2oc2c(I)c(O)c(I)cc12	28.2µM*	22.4µM*	4.74µM*	39.8µM*	.	37.9*	WRN helicase inh-2=21.5µM*;TO DNA binding=i;BLM helicase inh-2=19.2µM*
COc1ccc2cc(CNCCOCCOCCNCc3ccc4cc(OC)ccc4c3)ccc2c1	.	.	?	39.8µM*	.	37.9*
O=C(Nc1ccc2oc(-c3ccccc3)nc2c1)c1cc(-n2cnnc2)ccc1Cl	?	-27.1%	-22.1%[57.1 µM]	?	0.9%	47.8*
CCOC(=O)C1=CCN(S(=O)(=O)c2cccc(Cl)c2)C1c1cccc(F)c1 (centres undefined)	.	.	-14.6%	.	.	.
CCCCn1c(NCc2ccccc2NS(=O)(=O)c2ccc(C)cc2)nc2ccccc21	-8.2%	-8.2%	-7.4%	-6.1%	-8.3%	.
SMILES	BLM helicase inh-1	RECQ1 inh	WRN helicase inh-1	FEN1 inh-1	L3MBTL1 inh	FEN1 inh-2	others
COCCCNC(=O)CC(NS(=O)(=O)c1ccc(C)cc1)c1ccco1 (centres undefined)	-2.9%	-6.2%	1.6%	-0.2%	1.1%	.
O=C(NC(c1ccco1)c1cc(Cl)c2cccnc2c1O)c1ccsc1 (centres undefined)	.	.	.	.	.	?
O=C(O)/C=C/c1cn(-c2ccccc2)nc1-c1ccc(-c2ccc([N+](=O)[O-])cc2)o1	?	-3.6%	50.1µM*	?	-9.3%	75.7*
CCCNC(=O)c1ccc2c(=O)c(O)c(-c3cccc(Br)c3)[nH]c2c1	-18.4%	11.3%	3.3%[11.6 µM]	31.6µM*	.	37.9*
Cc1nnnn1/C(=C\c1ccccc1)C(=O)OCC(=O)NC1CCCCC1	.	.	-10.0%	1.6%	3.0%	.
Cc1cc(C)n(Cc2ccc(C(=O)N/N=C/c3ccc(-c4ccc([N+](=O)[O-])cc4)o3)o2)n1	15.8µM*	.	31.6µM*	56.2µM*	.	75.7*
CCc1ccc(S(=O)(=O)Nc2ccc(O)c3ccccc23)cc1	-6.4%	.	1.1%	?	.	.
CCc1cc2c(=O)c(-c3nc4ccccc4[nH]3)coc2c(CN2CCCCC2C)c1O (centres undefined)	-14.7%	?	-11.6%	-18.0%	0.0%	.
Cc1sc(NC(=O)CSc2nc(O)cc(=O)[nH]2)nc1-c1ccccc1	?	i	?	50.1µM*	-5.0%	67.5*
COC(=O)CN(c1cccc(C)c1)S(=O)(=O)c1ccccc1	-1.6%	.	9.8%	-15.6%	.	.
Cc1cc(C)nc(NC(=O)CSc2nn(-c3ccccc3)c(=S)s2)n1	-24.9%	-2.4%	?	?	-8.8%	?
COc1ccc2c(=O)n3nc(Nc4cccc(N5CCN(C)CC5)c4)sc3nc2c1	.	.	.	.	.	?
O=C(CSc1ccccn1)Nc1ccc2ccccc2c1	-6.0%	-6.3%	.	.	6.6%	.
Nc1nc(Sc2ccc([N+](=O)[O-])c3nonc23)c2[nH]cnc2n1	.	.	11.2µM*	20µM*	.	42.6*	WRN helicase inh-2=21.5µM*;TO DNA binding=42.9µM*;BLM helicase inh-2=15.2µM*
CC(C)/C=N/NC(=O)c1ccc(Cl)cc1	5.2%	1.6%	3.6%	2.2%	-2.8%	.
COc1ccccc1NC(=O)Nc1nc(C(N)C(C)C)cs1 (centres undefined)	.	.	-0.7%[57.1 µM]	.	.	.

Source: PubChem BioAssay (National Center for Advancing Translational Sciences (NCATS))
